Results from PubChem BioAssay.
Active and inactive are the calls of the source.

Assays:
[1] = test system: Plasmodium falciparum Sir2 (PF13_0152, Sir2A); assay: Plasmodium falciparum Sir2A binding compounds – biochemical, small-molecule microarray, 635 nm fluorescence, primary screen (AID 1098); details: fluorescence 635 nm, higher = more signal;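 further: score merges spot fluorescence intensity with its signal-to-noise ratio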
[2] = probe aDKK1 binding to arrayed compounds – biochemical, biotinylated probe, 635/667 nm fluorescence, primary screen (AID 1099); details: small-molecule microarray, higher = more signal;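 further: score merges 667nm spot fluorescence with signal to noise across triplicate slides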
[3] = probe aCHRDL2 binding to arrayed compounds – biochemical, biotinylated probe, 635/667 nm fluorescence, primary screen (AID 1100); details: small-molecule microarray, higher = more signal
[4] = change in splice reporter luminescence, either direction, cell-based, HEK293, spliceosome inhibition project, primary screen (AID 1101); details: HEK293 splicing luciferase reporter, 24 h, higher = more signal, called active from +8 up or from −8 down;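 further: HEK293 cells carrying a splicing-competent luciferase reporter gene; test concentration not given here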
[5] = target: Fibroblast growth factor 10 (Homo sapiens) (UniProt O15520); assay: compounds binding fibroblast growth factor 10 – biochemical, small-molecule microarray, 635 nm fluorescence, primary screen (AID 1102); details: FGF10 binding, fluorescence 635 nm, higher = more signal
Sequence of Fibroblast growth factor 10 (Homo sapiens) (O15520 whole entry, looked up): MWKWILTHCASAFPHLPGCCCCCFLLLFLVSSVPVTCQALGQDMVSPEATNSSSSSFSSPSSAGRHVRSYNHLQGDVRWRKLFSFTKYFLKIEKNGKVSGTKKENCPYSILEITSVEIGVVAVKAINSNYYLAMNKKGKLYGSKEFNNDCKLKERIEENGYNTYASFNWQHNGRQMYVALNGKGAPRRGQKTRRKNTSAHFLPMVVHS

[6] = test system: glycogen synthase kinase-3 (GSK3A per assay name; protocol says GSK3B); assay: compounds binding glycogen synthase kinase-3 – biochemical, small-molecule microarray, 635 nm fluorescence, GSK3A, primary screen (AID 1103); details: fluorescence 635 nm, higher = more signal; further: the record names both GSK3A and GSK3B
[7] = target: Epidermal growth factor receptor (Homo sapiens) (UniProt P00533); assay: compounds binding epidermal growth factor receptor – biochemical, small-molecule microarray, 635 nm fluorescence, primary screen (AID 1104); details: EGFR binding, higher = more signal;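 further: score merges 667 nm emission intensity with spot signal to noise over triplicate slides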
Sequence of Epidermal growth factor receptor (Homo sapiens) (P00533 whole entry, looked up): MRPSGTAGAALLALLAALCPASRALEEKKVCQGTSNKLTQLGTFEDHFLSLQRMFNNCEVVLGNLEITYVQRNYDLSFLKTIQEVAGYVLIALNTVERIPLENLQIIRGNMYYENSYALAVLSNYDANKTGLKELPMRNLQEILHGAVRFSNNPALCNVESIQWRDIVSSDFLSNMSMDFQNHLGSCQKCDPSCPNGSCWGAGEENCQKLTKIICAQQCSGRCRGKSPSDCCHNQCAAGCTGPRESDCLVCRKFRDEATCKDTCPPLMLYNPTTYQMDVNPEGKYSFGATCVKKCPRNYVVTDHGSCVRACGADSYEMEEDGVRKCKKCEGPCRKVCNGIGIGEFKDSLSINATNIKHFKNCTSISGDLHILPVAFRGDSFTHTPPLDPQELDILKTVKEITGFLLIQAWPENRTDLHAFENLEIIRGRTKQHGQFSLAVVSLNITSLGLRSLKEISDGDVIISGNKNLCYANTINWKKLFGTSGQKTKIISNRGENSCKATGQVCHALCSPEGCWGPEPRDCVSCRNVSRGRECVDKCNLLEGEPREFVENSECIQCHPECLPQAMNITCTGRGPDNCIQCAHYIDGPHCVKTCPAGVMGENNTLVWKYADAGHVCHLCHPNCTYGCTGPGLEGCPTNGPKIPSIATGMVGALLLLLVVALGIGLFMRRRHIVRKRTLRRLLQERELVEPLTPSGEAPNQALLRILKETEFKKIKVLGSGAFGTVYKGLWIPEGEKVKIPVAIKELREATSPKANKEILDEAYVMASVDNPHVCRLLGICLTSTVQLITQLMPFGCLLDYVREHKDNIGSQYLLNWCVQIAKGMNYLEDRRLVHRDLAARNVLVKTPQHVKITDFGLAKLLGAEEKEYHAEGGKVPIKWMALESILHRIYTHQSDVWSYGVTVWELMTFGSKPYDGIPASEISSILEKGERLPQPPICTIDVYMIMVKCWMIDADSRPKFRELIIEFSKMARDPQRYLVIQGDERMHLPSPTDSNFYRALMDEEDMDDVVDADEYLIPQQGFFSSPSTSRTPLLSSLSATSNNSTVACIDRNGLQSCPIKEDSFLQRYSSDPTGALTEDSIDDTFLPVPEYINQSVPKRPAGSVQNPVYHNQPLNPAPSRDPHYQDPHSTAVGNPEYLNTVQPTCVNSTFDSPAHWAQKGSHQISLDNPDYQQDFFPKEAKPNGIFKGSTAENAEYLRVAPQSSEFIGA

[8] = target: Follistatin-related protein 3 (Homo sapiens) (UniProt O95633); assay: compounds binding follistatin-related protein 3 – biochemical, small-molecule microarray, 635 nm fluorescence, primary screen (AID 1105); details: FSTL3 binding, higher = more signal;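 further: score merges emission near 667 nm and signal to noise per printed spot across three slides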
Sequence of Follistatin-related protein 3 (Homo sapiens) (O95633 whole entry, looked up): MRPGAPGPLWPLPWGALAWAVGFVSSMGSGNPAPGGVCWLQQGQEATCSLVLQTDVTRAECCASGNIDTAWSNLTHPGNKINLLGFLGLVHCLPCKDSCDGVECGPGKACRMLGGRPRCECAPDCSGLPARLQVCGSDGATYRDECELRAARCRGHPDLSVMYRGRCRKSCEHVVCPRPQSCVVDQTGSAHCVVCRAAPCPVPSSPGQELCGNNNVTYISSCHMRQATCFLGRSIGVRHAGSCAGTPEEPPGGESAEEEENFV

[9] = target: Dickkopf-related protein 1 (Homo sapiens) (UniProt O94907); assay: small molecules binding DKK1 protein – biochemical, small-molecule microarray, 635 nm fluorescence scan, primary screen (AID 1106); details: higher = more signal;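 further: score merges emission near 667 nm with signal to noise over three replicate slides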
Sequence of Dickkopf-related protein 1 (Homo sapiens) (O94907 whole entry, looked up): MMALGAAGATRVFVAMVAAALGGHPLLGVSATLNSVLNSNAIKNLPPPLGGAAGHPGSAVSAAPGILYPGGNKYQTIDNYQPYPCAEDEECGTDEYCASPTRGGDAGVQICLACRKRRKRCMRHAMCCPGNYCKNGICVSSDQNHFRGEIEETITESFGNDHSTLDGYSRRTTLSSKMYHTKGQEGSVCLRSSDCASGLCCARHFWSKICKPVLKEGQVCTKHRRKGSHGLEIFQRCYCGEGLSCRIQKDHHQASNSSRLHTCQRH

[10] = test system: Inhibin beta A chain (activin A); assay: small molecules binding activin A – biochemical, small-molecule microarray, 635 nm fluorescence scan, primary screen (AID 1107); details: INHBA, higher = more signal;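 further: mouse activin A protein probed at 4.33 µg/mL on printed slides; score merges bound-protein fluorescence near 667 nm with spot signal-to-noise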
[11] = test system: Human papillomavirus type 1a protein E7 (residues 44-93); assay: small molecules binding HPV E7 44-93 – biochemical, small-molecule microarray, residues 44-93, 635 nm fluorescence, primary screen (AID 1108); details: fluorescence 635 nm, higher = more signal;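 further: E7 fragment applied at 1 µg/mL in TBST for 1 h at 4 C; score combines spot fluorescence with its signal to noise ratio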
[12] = hepatitis C replication reporter changes, two-sided – Huh7 cells, luciferase reporter, HCV replication inhibitor project, primary screen (AID 1109); details: Huh7 HCV replicon luciferase reporter, 48 h; higher = more signal;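 further: huh7 hepatoma cells harbouring a luciferase neomycin HCV replicon reporter; luciferase luminescence as measure of HCV replicon replication; test concentration not given here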
[13] = target: Left-right determination factor 2 (Homo sapiens) (UniProt O00292); assay: small molecules binding LEFTY2 protein – biochemical, small-molecule microarray, 635 nm fluorescence scan, primary screen (AID 1110); details: higher = more signal
Sequence of Left-right determination factor 2 (Homo sapiens) (O00292 whole entry, looked up): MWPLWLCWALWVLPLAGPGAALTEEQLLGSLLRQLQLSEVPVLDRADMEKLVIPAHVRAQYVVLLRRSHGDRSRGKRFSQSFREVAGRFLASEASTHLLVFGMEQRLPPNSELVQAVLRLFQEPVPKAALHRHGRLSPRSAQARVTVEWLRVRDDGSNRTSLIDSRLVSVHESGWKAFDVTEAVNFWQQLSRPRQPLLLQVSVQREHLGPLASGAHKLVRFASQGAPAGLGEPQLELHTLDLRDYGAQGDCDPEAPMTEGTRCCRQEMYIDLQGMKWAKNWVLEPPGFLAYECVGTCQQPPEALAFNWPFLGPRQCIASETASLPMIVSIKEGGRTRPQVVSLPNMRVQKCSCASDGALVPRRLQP

[14] = target: Calmodulin-1 (Homo sapiens) (UniProt P0DP23); assay: small molecules binding calmodulin-1 with EGTA – biochemical, small-molecule microarray, Cy5-labelled CALM1, profiling panel (AID 1111); details: Cy5-CALM1 binding fluorescence, higher = more signal;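 further: labelled calmodulin applied in Tris saline Tween buffer holding calcium plus EGTA and DTT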
[15] = target: Calmodulin-1 (Homo sapiens) (UniProt P0DP23); assay: small molecules binding Ca-loaded calmodulin-1 – biochemical, small-molecule microarray, Cy5-labelled CALM1, plus calcium, artefact control for SMM control-protein annotation, profiling panel (AID 1112); details: Cy5-CALM1 binding fluorescence, higher = more signal;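 further: score merges spot fluorescence with signal to noise from triplicate slides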
[16] = probe aWnt5a binding to arrayed compounds – biochemical, biotinylated probe, 635/667 nm fluorescence, primary screen (AID 1113); details: small-molecule microarray, higher = more signal;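 further: score merges 667 nm fluorescence intensity with signal-to-noise per printed feature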
[17] = probe aShh binding to arrayed compounds – biochemical, biotinylated probe, 635/667 nm fluorescence, primary screen (AID 1114); details: small-molecule microarray, higher = more signal;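 further: probe is biotin-labelled aShh protein from a stem cell growth factor screen; measures binding of labelled protein to compounds printed on the slide; score merges feature fluorescence at 667 nm with signal-to-noise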
[18] = probe aNog binding to arrayed compounds – biochemical, biotinylated probe, 635/667 nm fluorescence, primary screen (AID 1115); details: small-molecule microarray, higher = more signal;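 further: probe is biotinylated aNog protein used at 0.15 µg/mL for 1 h at 4 C; z-score combines 667 nm fluorescence of each spot with its signal to noise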
[19] = target: Torsin-1A-interacting protein 1 (Homo sapiens) (UniProt Q5JTV8); assay: compound microarray binding of lysate hLAP1 – cell lysate, small-molecule microarray, COS7 lysate, 635/667 nm fluorescence, primary screen (AID 1116); details: 635 nm fluorescence, higher = more signal
Sequence of Torsin-1A-interacting protein 1 (Homo sapiens) (Q5JTV8 whole entry, looked up): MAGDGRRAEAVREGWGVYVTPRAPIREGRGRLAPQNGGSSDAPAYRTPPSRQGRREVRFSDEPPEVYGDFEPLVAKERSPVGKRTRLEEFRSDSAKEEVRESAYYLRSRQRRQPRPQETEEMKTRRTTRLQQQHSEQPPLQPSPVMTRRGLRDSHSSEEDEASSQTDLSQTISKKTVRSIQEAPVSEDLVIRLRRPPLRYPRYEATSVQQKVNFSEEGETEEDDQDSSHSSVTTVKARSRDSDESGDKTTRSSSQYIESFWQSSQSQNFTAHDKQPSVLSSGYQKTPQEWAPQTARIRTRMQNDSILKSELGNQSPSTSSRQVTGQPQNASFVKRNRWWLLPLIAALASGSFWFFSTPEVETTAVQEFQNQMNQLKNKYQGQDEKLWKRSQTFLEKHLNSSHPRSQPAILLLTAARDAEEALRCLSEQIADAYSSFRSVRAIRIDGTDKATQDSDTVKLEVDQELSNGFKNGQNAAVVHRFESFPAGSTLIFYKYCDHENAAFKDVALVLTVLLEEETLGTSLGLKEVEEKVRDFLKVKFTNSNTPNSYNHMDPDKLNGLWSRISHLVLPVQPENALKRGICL

[20] = target: Alpha-bungarotoxin (Bungarus multicinctus) (UniProt P60615); assay: compounds binding labelled alpha-BTX control protein – biochemical, small-molecule microarray, Alexa647 label, 635/667 nm fluorescence, artefact control for SMM control protein annotation, profiling panel (AID 1117); details: alpha-BTX-A647 binding fluorescence, higher = more signal
Sequence of Alpha-bungarotoxin (Bungarus multicinctus) (P60615 whole entry, looked up): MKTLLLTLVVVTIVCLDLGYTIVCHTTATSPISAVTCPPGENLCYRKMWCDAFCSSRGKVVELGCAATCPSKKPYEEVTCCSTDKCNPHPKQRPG

Compound	composite z-score [1]	composite z-score [2]	composite z-score [3]	z-score [4]	composite z-score [5]	composite z-score [6]	composite z-score [7]	composite z-score [8]	composite z-score [9]	composite z-score [10]	composite z-score [11]	z-score [12]	composite z-score [13]	composite z-score [14]	composite z-score [15]	composite z-score [16]	composite z-score [17]	composite z-score [18]	composite z-score [19]	composite z-score [20]
COC(=O)[C@@]1(Cc2ccccc2CN=[N+]=[N-])N=C(c2ccc(OCCCO)cc2)O[C@H]1c1ccccc1CN=[N+]=[N-]	1.32	-0.0486	1.02	-1.34 (inactive)	-0.304	-0.568	-1.48	-0.774	-1.02	-0.0879	0.445	-2.92	-2.01	0.0829	0.526	0.0733	-0.156	0.96	1.1	0.0937
CC(C)CNC(=O)[C@@]1(C)c2ccccc2C(=O)N(Cc2cc(C(F)(F)F)cc(C(F)(F)F)c2)[C@H]1c1ccc(CO)cc1	0.386	-0.147	0.587	0.0167 (inactive)	-0.631	-1.02	-0.647	-0.522	-0.6	0.32	0.267	-0.447	-0.557	-0.438	0.507	-0.175	-0.291	-0.318	0.0492	-0.0153
CC(C)C(CO)N1C(=O)[C@@H]2[C@H]3C(=O)OCC=C[C@H]3OC23C=CCN(C(C)(C)C)C(=O)[C@@H]13 (stereo not given in full)	1.45	-0.293	-0.348	0.454 (inactive)	-1.07	-1.57	-0.257	-0.21	-0.181	0.83	-1.27	-0.425	-0.15	-0.907	-1.43	-0.204	0.0725	-0.133	-0.809	-0.0022
O=C1c2ccccc2[C@](Cc2ccccc2I)(C(=O)NC2CC2)[C@H](c2ccc(CO)cc2)N1Cc1ccccc1C(F)(F)F	1.43	-0.349	0.768	-0.987 (inactive)	0.535	-0.265	-0.922	0.32	-0.74	-0.771	1.45	-2.2	-1.16	0.463	-0.541	-0.0735	-0.147	-0.484	0.103	0.968
NC(=O)[C@H]1[C@@H]2C(=O)O[C@@H](c3ccccc3)[C@@H](c3ccccc3)N2[C@@H](c2ccc(O)cc2)[C@]12C(=O)Nc1ccc(C#CC3=CCCCC3)cc12	-0.165	-0.157	0.724	-1.67 (inactive)	0.0647	-0.229	-0.433	-0.0656	-0.0761	0.0756	1.42	-1.49	-0.443	0.0791	-0.413	-0.0792	-0.279	-0.185	0.731	1.02
